From PubChem BioAssay AID1345083 (National Center for Advancing Translational Sciences (NCATS), 2018)
Screen size: about 94,000 compounds; about 6,200 (6.6%) were called active. Roughly 31% stayed inconclusive and do not appear here. This is one part of a sample in which actives are shown more often than they occur. Values without a mark were called inactive. Calls come from the whole dose curve; as a rule, active = well fitted inhibition curve with a large enough effect; inconclusive = small, poorly fitted or top-dose-only effect; inactive = flat fitted curve, though single readings scatter.

test: Cytotoxic Profiling in HEK 293 Cell Line of Diverse Libraries Using Quantitative High-Throughput Screening; details: HEK 293 viability, ATP luminescence (CellTiter-Glo), 48-72 h; series mostly up to 115 µM; activity change, negative = cytotoxicity: at the top concentration; note: nearly all actives have a fitted effect of over 60% in size
How it was run: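 CellTiter-Glo luminescence (cellular ATP) was read after 48 or 72 hr of compound exposure at 37 degree Celsius. Cells were HEK 293 plated at 250 cells/well.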
% is set by controls: 0 for no effect and ±100 for the full control effect; potency is the fitted concentration of half-maximal effect.

| SMILES | activity change, negative = cytotoxicity | outcome | Potency |
| --- | --- | --- | --- |
| CN1CCN(C(=O)c2ccc3c(c2)OCCO3)CC1=O | 3.69% |  |  |
| COc1ccc(-c2ccnc(-c3nnc(C)n3C3CCN(C)CC3)c2)cc1OC |  | inactive [at 172 µM] |  |
| CNC(=O)c1cc(C)nc2onc(C3CCCN3C(=O)c3ccccc3OC)c12 (centres undefined) | 0.24% |  |  |
| Cc1ccc(C2Cn3nnc(C(=O)N4CCN(C(=O)COc5cccc(C)c5)CC4)c3CO2)cc1 (centres undefined) | 11.9% |  |  |
| Cc1ccc(N2Cc3c(NCC4CC4)ncnc3N(C)CC2=O)cc1 | -6.31% [at 172 µM] |  |  |
| COc1ccc(C(=O)N[C@@H]2CCC[C@@H]2C(=O)NCc2ccc3c(c2)OCO3)cc1 |  | inactive |  |
| Cc1ccc(-c2ccc3nnc(CNC(=O)c4ccncc4)n3n2)cc1C |  | inactive |  |
| CC(=O)c1ccc(NC(=O)O[C@@H]2CO[C@H]3[C@@H]2OC[C@@H]3Nc2nccc(-c3ccco3)n2)cc1 |  |  | 22.4 µM (active) |
| CN1CCCN(C[C@@H]2CN(C(=O)c3ccnn3C)C[C@@H]2CO)CC1 | 3.91% |  |  |
| O=C(c1cn2cc(-c3cccnc3)sc2n1)N1CCCCC1 | -5.61% |  |  |
| CN(CCc1noc(C2CN(S(=O)(=O)c3ccccc3)C2)n1)C(=O)c1ccncc1 | -17.8% |  |  |
| C=CCn1cc2c3c(cccc31)[C@H](CC(C)C)N[C@H](C(=O)NCC1CC1)C2 |  |  | 79.4 µM (active) |
| CN(C(=O)NCc1ccccc1)C1CCc2nn(CC3CC3)c(=O)n2CC1 (centres undefined) | -7.23% |  |  |
| C=CCN1C[C@@H]2CN(C(=O)CCc3cccc(OC)c3)C[C@]2(C(=O)O)C1 | -5.09% |  |  |
| O=C(Nc1cccc(C(F)(F)F)c1)O[C@@H]1CO[C@H]2[C@@H]1OC[C@@H]2Nc1nccc(-c2ccc3c(c2)OCO3)n1 |  |  | 50.1 µM (active) |
| CN1C[C@@H](NC(=O)CC(C)(C)C)C[C@H]1c1nc(Cc2ccccc2)no1 | -26.1% [at 172 µM] |  |  |
| COc1cccc(S(=O)(=O)N2CCC(n3cnnc3C3CC3)CC2)c1 | -22.4% |  |  |
| O=C(NC1CCCCC1)N1CCCCCC1c1nc(-c2cccnc2)no1 (centres undefined) | -16.5% |  |  |
| COc1ccc(-n2c(=O)c(C(=O)NCC3CC3)nc3cccnc32)cc1 |  | inactive [at 172 µM] |  |
| COc1cccc(NC(=O)c2cnc3n[nH]c(-c4ccc(OC)cc4C)c3n2)c1 |  |  | 100 µM (active) |
| CC(=O)Nc1cccc(-c2nnc3n2CCCC3)c1 | 24.3% |  |  |
| COc1ccccc1-c1cccc(C(=O)N2CCC[C@H]2C(=O)N(C)C)c1 | -0.487% |  |  |
| Cc1cnc(C)n1CCN |  | inactive |  |
| Cc1cc(C(=O)N2CCCC(Cc3noc(-c4cccnc4)n3)C2)nn1C (centres undefined) |  | inactive |  |
| Cc1ccc(S(=O)(=O)N(C)CC2CCOCC2)cc1F | -30.7% |  |  |

| SMILES | activity change, negative = cytotoxicity | outcome | Potency |
| --- | --- | --- | --- |
| Cn1ncc2c(C(=O)NC3CCCCC3)cc(-c3cccnc3)nc21 | -18.9% [at 172 µM] |  |  |
| O=C(c1ccc(F)cc1)N1CCC2(CC1)CC(OCC1CC1)CCO2 (centres undefined) | -5.72% |  |  |
| COc1ccc(CCNC(=O)C2CC(=O)N(c3n[nH]c4cccc(F)c34)C2)cc1 (centres undefined) | 8.78% |  |  |
| OCc1cccc(-c2cc(C3=CCOCC3)c3cncn3c2)c1 | -21.3% [at 172 µM] |  |  |
| O=C1NCCCCCCN(Cc2ccncc2)[C@@H]2CN(C(=O)NCCc3ccccc3)CC[C@@H]12 | -3% |  |  |
| CC1(c2ccccc2)N(Cc2ccccc2)C(=O)OC12CCN(c1ccncc1)CC2 (centres undefined) |  |  | 89.1 µM (active) |
| Cc1nc(N2CCC(NC(=O)c3ccc4c(c3)OCO4)CC2)cc(C(F)(F)F)n1 | -17.7% |  |  |
| COc1ccc(-c2nc3ccncc3[nH]2)cc1 |  |  | 20 µM (active) |
| CCOc1ccc(CC(=O)N2C[C@@H](N)C[C@H]2C(=O)NC(C)C)cc1 | -7.1% |  |  |
| CCOC(=O)c1cn(C2CN(S(=O)(=O)c3cccc(F)c3)C2)nn1 | -18.3% |  |  |
| c1ccc(-n2cnnc2CC2CCN(Cc3ccc(-c4ccn[nH]4)o3)CC2)cc1 | 3.74% |  |  |
| CC(C)c1noc(-c2cn(C3CCN(C(=O)c4ccc(N(C)C)cc4)C3)nn2)n1 (centres undefined) |  |  | 31.6 µM (active) |
| COc1ccc(CC(=O)N2CCC(Cc3nc(-c4ccccc4)no3)CC2)cc1OC |  |  | 35.5 µM (active) |
| Cn1nc(-c2nncn2CC2CC2)c2c1CCN(C(=O)CC1CCCC1)C2 |  | inactive |  |
| CC(=O)Nc1ccc(S(=O)(=O)N[C@H]2CO[C@H]3[C@@H]2OC[C@@H]3n2nnnc2Oc2ccccc2)cc1 | -19.3% |  |  |
| Cc1cccc(C(=O)N2C[C@@H](F)C[C@H]2C(=O)N2CCCCC2)c1 | 1.93% |  |  |
| CC(C)NC(=O)NC1CCN(c2ccc3nnc(-c4ccccc4)n3n2)C1 (centres undefined) |  | inactive |  |
| CC(C)(C)c1coc([C@@H]2COCCN2Cc2ccc(F)cc2)n1 |  | inactive |  |
| O=C(Nc1ccc(-c2nnc3n2CCCC3)cc1)c1ccccn1 | 0.901% |  |  |
| CCc1nc(-c2c3n(c(=O)n(CC(=O)NC4CCCCC4)c2=O)CCCC3)no1 | 4.44% |  |  |
| CNC(=O)[C@H]1C[C@H](Oc2cccnc2)CN1C(=O)NCCc1ccccc1 | -7.31% |  |  |
| COc1ccc(-n2nc(C3CCN(C(=O)c4ccc(C)cc4)CC3)[nH]c2=O)cc1 | -22% |  |  |
| CCn1cc(CN2CCOc3ccc(C(=O)NCc4ccccc4F)cc3C2)cn1 | -22% |  |  |
| O=C(CC1CCN(C(=O)c2ccccc2)C1)NC1CC1 (centres undefined) | -7.16% |  |  |
